# Test results taken from PubChem BioAssay (NCATS).
# Records with an inconclusive call do not appear. Entries that show only a call come without a potency. The source made the active and inactive calls. Unless noted, calls follow the shape of the dose curve; as a rule, active = well fitted curve in the direction sought with a large enough effect; inconclusive = small, poorly fitted or top-dose-only effect, or another doubt; inactive = no such curve, though single readings can be large; an effect the other way counts as inactive or inconclusive.
# How the values were obtained:
# Furin (Homo sapiens) = Furin (Homo sapiens) (UniProt P09958); test: Furin counterscreen qHTS for Zika virus inhibitors (AID 1347149); also: nearly all actives have a fitted effect of over 70% in size; also: potency is read from the fitted curve at half-maximal effect;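 as to activity change, negative = inhibition: purified recombinant full-length human furin enzyme at 5 nM; fluorescence gain from furin cutting a BOC-RVRR-AMC peptide substrate over 15 min; top concentration of the series differs between compounds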
# Chain of Furin (Homo sapiens) (P09958 whole entry, looked up): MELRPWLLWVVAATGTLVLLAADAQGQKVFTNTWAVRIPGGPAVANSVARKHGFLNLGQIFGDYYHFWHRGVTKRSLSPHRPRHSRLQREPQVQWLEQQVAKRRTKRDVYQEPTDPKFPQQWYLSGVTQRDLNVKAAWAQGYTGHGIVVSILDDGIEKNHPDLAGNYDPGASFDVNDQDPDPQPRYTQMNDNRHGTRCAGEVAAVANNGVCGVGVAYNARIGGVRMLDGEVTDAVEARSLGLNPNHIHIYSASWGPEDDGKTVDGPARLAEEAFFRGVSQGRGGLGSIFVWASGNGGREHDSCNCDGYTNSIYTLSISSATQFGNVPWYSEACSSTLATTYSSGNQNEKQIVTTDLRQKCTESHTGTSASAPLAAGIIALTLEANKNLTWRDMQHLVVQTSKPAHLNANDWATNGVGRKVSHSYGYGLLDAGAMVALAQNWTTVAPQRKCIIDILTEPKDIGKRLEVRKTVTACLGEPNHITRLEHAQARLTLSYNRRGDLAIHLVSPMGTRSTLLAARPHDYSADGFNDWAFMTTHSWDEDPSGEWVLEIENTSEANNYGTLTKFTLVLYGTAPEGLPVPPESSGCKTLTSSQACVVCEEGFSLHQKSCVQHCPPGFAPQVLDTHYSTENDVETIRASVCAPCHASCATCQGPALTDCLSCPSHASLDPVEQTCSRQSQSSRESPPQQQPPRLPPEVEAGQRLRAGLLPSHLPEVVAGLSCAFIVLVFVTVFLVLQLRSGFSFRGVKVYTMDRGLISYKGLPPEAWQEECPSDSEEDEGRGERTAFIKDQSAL
# Outline: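 Fluorogenic cleavage of BOC-RVRR-AMC (2 microM final, Km ~15 µM) was monitored (ex 340, em 450 nm) at 37C after 15 min RT preincubation of 5 nM furin with compounds in HEPES pH 7.0 buffer with CaCl2 and Triton X-100. Percent inhibition was fitted to a 4-parameter Hill curve.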
# [1] = tested on: Zika virus NS2B-NS3 protease (unlinked); test: Optimization of GU AMC qHTS for Zika virus inhibitors: Unlinked NS2B-NS3 protease assay (AID 1347151); also: nearly all actives have a fitted effect of over 80% in size
# Outline: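 Noncovalent complex of NS2B hydrophilic domain and NS3 protease domain, 25 nM final, in 10 mM Tris-HCl pH 8.0, 0.01% Tween 20. AMC fluorescence change over 15 min at room temperature was fitted to a 4-parameter Hill equation.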
# [2] = Vero cells viability qHTS for Zika virus inhibitors (AID 1347167)
# Outline: (§1)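 Compounds were tested in concentration series on cells grown in DMEM containing 4% FBS. After 24 to 48 hours, cellular ATP was measured by luminescence with CellTiter Glo.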
# [3] = HepG2 cells viability qHTS for Zika virus inhibitors (AID 1347168)
# Outline: as §1
# [4] = Tertiary RLuc qRT-PCR qHTS assay for Zika virus inhibitors (AID 1347169); also: top concentration of the series differs between compounds; nearly all actives have a fitted effect of over 55% in size
# Outline: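 Vero cells (1,000 per well) plated overnight at 37 degrees C, treated with compound in DMSO, then infected with recombinant ZIKV-RLuc (Cambodian) at MOI 1-2 for 48-72 hrs. Live-cell Renilla luciferase substrate added; luminescence read after 1-1.5 hrs.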
# [5] = biological target: Catechol O-methyltransferase (Homo sapiens) (UniProt P21964); test: Confirmatory Screen for Target Class Profiling of Small Molecule Inhibitors of Methyltransferases (AID 1745852; calls by dose curve; also: potency is read from the fitted curve at half-maximal effect); conditions: MTase-Glo luminescence, SAH detection, recombinant enzyme; measured here: COMT max response; stronger effect = lower value
# Chain of Catechol O-methyltransferase (Homo sapiens) (P21964 whole entry, looked up): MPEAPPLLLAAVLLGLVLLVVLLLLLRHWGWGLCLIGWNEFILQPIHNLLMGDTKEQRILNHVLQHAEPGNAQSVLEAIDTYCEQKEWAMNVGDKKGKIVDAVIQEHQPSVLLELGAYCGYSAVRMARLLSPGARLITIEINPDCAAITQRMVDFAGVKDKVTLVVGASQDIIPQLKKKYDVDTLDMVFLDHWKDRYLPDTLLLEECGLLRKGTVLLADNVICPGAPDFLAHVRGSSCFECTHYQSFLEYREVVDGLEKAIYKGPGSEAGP
# [6] = biological target: Guanidinoacetate N-methyltransferase (Homo sapiens) (UniProt Q14353); test: as above; conditions: activity change, negative = inhibition: at 57.3 µM (top of the series) unless noted
# [7] = biological target: Nicotinamide N-methyltransferase (Homo sapiens) (UniProt P40261); test: as above; conditions: MTase-Glo luminescence, SAH detection, recombinant enzyme; measured here: NNMT max response; stronger effect = lower value
# Chain of Nicotinamide N-methyltransferase (Homo sapiens) (P40261 whole entry, looked up): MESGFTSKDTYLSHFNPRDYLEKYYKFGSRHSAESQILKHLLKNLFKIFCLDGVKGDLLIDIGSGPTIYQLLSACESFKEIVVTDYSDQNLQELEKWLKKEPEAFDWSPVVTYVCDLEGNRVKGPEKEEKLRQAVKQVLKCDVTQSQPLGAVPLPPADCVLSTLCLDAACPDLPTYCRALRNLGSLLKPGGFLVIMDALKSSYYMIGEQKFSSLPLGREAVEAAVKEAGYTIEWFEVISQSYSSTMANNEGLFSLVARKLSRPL
# [8] = biological target: Phenylethanolamine N-methyltransferase (Homo sapiens) (UniProt P11086); test: as above; conditions: MTase-Glo luminescence, SAH detection, recombinant enzyme; measured here: PNMT max response; stronger effect = lower value
# Chain of Phenylethanolamine N-methyltransferase (Homo sapiens) (P11086 whole entry, looked up): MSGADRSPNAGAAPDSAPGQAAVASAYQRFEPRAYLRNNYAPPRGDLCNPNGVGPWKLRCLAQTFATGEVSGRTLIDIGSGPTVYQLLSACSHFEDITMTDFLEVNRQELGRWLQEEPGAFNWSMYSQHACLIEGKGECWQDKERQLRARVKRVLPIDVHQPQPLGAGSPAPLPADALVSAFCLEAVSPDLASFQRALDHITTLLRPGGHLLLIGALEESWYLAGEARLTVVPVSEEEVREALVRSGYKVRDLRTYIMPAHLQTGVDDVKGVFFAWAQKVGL
SMILES,Potency (Furin (Homo sapiens)),Potency [1],Potency [2],Potency [3],Potency [4],activity [5] [%],Potency [6],activity [7] [%],activity [8] [%]
Nc1ncnc2c1ncn2[C@@H]1O[C@H](C[C@@H](N)CC[C@H](N)C(=O)O)[C@@H](O)[C@H]1O,inactive,inactive,inactive,inactive,inactive,-81.8,21.7 µM (active),-74.5,-86.5
CC(C)C(NC(=O)C(CCCN=C(N)N)NC(=O)NC(Cc1ccccc1)C(=O)O)C(=O)NC(C=O)CCCN=C(N)N (stereo not given),11.2 µM (active),–,–,–,–,–,–,–,–
